# Source: PubChem BioAssay (EPA / NIEHS)
# The source holds several records for some structures; these can differ, active in one and inactive in another. Active and inactive are the calls of the source. How the source made its calls: active means hit-call score of the fitted dose curve at least 0.9, where 1 is the maximum; inactive means score below 0.9.
# Key:
# Conditions in all cases: mRNA level, 48 h; actives raise or lower the signal
# [1] = read-out: Interleukin 6 (IL6), IL6 (gene 3569); test: LTEA_HepaRG_IL6: Life Technologies and Expression Analysis (LTEA) Assay for Interleukin 6 (IL6) using HepaRG (AID 2283509)
# Summary of the method: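 qRT-PCR read-out of IL6 transcript, normalized to three housekeeping genes, after 48 h chemical exposure of HepaRG cells; 8-point half-log series, top 100 uM, 0.5% DMSO vehicle. Bidirectional curve fitting against DMSO baseline.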
# [2] = read-out: Interleukin 6 Receptor (IL6R), IL6R (gene 3570); test: LTEA_HepaRG_IL6R: Life Technologies and Expression Analysis (LTEA) Assay for Interleukin 6 Receptor (IL6R) using HepaRG (AID 2283510);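 on AC50: differentiated human HepaRG liver cells in serum-free induction medium; TaqMan qRT-PCR signal normalized to ACTB GAPDH and POLR2A housekeeping genes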
# Summary of the method: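 In this HepaRG screen, test chemicals act on cells for 48 h at up to 100 uM (eight half-log points, duplicate wells). IL6R expression is quantified by qRT-PCR after normalization to ACTB, GAPDH and POLR2A, with DMSO as baseline.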
# [3] = read-out: Potassium channel subfamily K member 1 (KCNK1), KCNK1 (gene 3775); test: LTEA_HepaRG_KCNK1: Life Technologies and Expression Analysis (LTEA) Assay for Potassium channel subfamily K member 1 (KCNK1) using HepaRG (AID 2283511)
# Summary of the method: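 HepaRG, 48 h exposure, 8-pt half-log series top 100 uM, 0.5% DMSO vehicle, duplicates. Readout: KCNK1 transcript by qRT-PCR (Fluidigm array), housekeeping-normalized; bidirectional curve fit relative to DMSO baseline.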
# [4] = read-out: Keratin 19 (KRT19), KRT19 (gene 3880); test: LTEA_HepaRG_KRT19: Life Technologies and Expression Analysis (LTEA) Assay for Keratin 19 (KRT19) using HepaRG (AID 2283512)
# Summary of the method: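 KRT19 transcript levels, measured by Fluidigm qRT-PCR against three housekeeping genes, are fitted for gain or loss of signal relative to DMSO. Human HepaRG cells receive test chemicals (top 100 uM, half-log steps, 0.5% DMSO) for 48 hours.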
# [5] = read-out: JUN Transcription Factor, JUN (gene 3725); test: LTEA_HepaRG_JUN: Life Technologies and Expression Analysis (LTEA) Assay for JUN Transcription Factor using HepaRG (AID 2283513)
# Summary of the method: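 Gene-expression endpoint: JUN mRNA (qRT-PCR, normalized to three reference genes) in HepaRG cultures treated 48 h with chemicals, duplicate wells, 100 uM maximum with half-log dilutions; bidirectional fitting relative to 0.5% DMSO.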
# [6] = read-out: Lipase C (LIPC), LIPC (gene 3990); test: LTEA_HepaRG_LIPC: Life Technologies and Expression Analysis (LTEA) Assay for Lipase C (LIPC) using HepaRG (AID 2283514)
# Summary of the method: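 HepaRG, 48 h exposure, 8-pt half-log series from 100 uM in 0.5% DMSO, duplicates. Readout: LIPC mRNA by Fluidigm qRT-PCR, housekeeping-normalized (ACTB/GAPDH/POLR2A). Gain or loss fitted bidirectionally against DMSO baseline.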
# [7] = read-out: Lipoprotein lipase (LPL), LPL (gene 4023); test: LTEA_HepaRG_LPL: Life Technologies and Expression Analysis (LTEA) Assay for Lipoprotein lipase (LPL) using HepaRG (AID 2283515)
# Summary of the method: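 HepaRG, 48 h exposure, 8-pt half-log dilutions from 100 uM, 0.5% DMSO vehicle, duplicates; qRT-PCR (Fluidigm array) of LPL mRNA vs housekeeping genes; bidirectional curve fit relative to DMSO baseline.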
# [8] = read-out: MicroRNA 122 (MIR122), gene 406906; test: LTEA_HepaRG_MIR122: Life Technologies and Expression Analysis (LTEA) Assay for MicroRNA 122 (MIR122) using HepaRG (AID 2283516); further: the transcript read is the microRNA miR-122
# Summary of the method: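 Changes in transcript abundance, up or down relative to 0.5% DMSO vehicle, were scored after 48 h chemical treatment of HepaRG cells (maximum 100 uM). Quantification used TaqMan qRT-PCR normalized to housekeeping genes.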
# [9] = read-out: matrix metalloproteinase-10 (MMP10), MMP10 (gene 4319); test: LTEA_HepaRG_MMP10: Life Technologies and Expression Analysis (LTEA) Assay for matrix metalloproteinase-10 (MMP10) using HepaRG (AID 2283517)
# Summary of the method: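 Transcript levels come from Fluidigm qRT-PCR normalized to three housekeeping genes, with curves fitted bidirectionally against 0.5% DMSO. Human HepaRG cells were dosed for 48 hours at concentrations up to 100 uM.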
# MYC, MYC (gene 4609) = test: LTEA_HepaRG_MYC: Life Technologies and Expression Analysis (LTEA) Assay for MYC using HepaRG (AID 2283518)
# Summary of the method: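 HepaRG, ~100,000 cells/well, collagen I; 48 h plating; serum-free induction medium; 48 h dosing, duplicate, 100 uM top, half-log, 0.5% DMSO; total RNA → qRT-PCR MYC; gain/loss fit vs DMSO.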
SMILES,outcome [1],outcome [2],outcome [3],outcome [4],outcome [5],outcome [6],outcome [7],outcome [8],outcome [9],"outcome (MYC, MYC (gene 4609))",AC50 [2],AC50 [7],AC50 [1],AC50 [4],AC50 [5],AC50 [6],AC50 [8],"AC50 (MYC, MYC (gene 4609))",AC50 [9],AC50 [3]
CC(C)(OO)c1ccccc1,inactive,inactive,inactive,inactive,inactive,inactive,inactive,inactive,inactive,inactive,,,,,,,,,,
CCC(C)(C)c1ccc(O)c(C(C)(C)CC)c1,inactive,inactive,inactive,inactive,inactive,inactive,inactive,inactive,inactive,inactive,,,,,,,,,,
O=C(O)C(F)(F)C(F)(F)C(F)(F)C(F)(F)C(F)(F)C(F)(F)F,inactive,inactive,inactive,inactive,inactive,inactive,inactive,inactive,inactive,inactive,,,,,,,,,,
O=C(O)C(F)(F)C(F)(F)C(F)(F)C(F)(F)C(F)(F)C(F)(F)C(F)(F)C(F)(F)C(F)(F)C(F)(F)F,inactive,,inactive,inactive,inactive,inactive,,,inactive,inactive,47.8 µM (active),47.8 µM (active),,,,,,,,
COc1cc(-c2ccc(N)c(OC)c2)ccc1N,inactive,inactive,inactive,inactive,inactive,inactive,inactive,inactive,inactive,inactive,,,13 µM (active),42.3 µM (active),50 µM (active),50 µM (active),79.7 µM (active),50 µM (active),,
O=C1C2(Cl)C3(Cl)C4(Cl)C(Cl)(Cl)C5(Cl)C3(Cl)C1(Cl)C5(Cl)C24Cl (stereo not given),,,inactive,,,inactive,,,,,90.8 µM (active),91.9 µM (active),91.7 µM (active),93.5 µM (active),91.1 µM (active),,93.8 µM (active),24.9 µM (active),88.8 µM (active),
Oc1cccc2cccnc12,inactive,inactive,inactive,inactive,inactive,inactive,inactive,inactive,inactive,inactive,,,,,,,,,,
ClC1(Cl)C2(Cl)C3(Cl)C4(Cl)C(Cl)(Cl)C5(Cl)C3(Cl)C1(Cl)C5(Cl)C24Cl (stereo not given),inactive,inactive,inactive,inactive,inactive,inactive,inactive,inactive,inactive,inactive,,,,,,,,,,
C[C@@H]1C[C@@H]([C@H](O)CC2CC(=O)NC(=O)C2)C(=O)[C@@H](C)C1,,inactive,,,,,,,inactive,,,92.2 µM (active),11.8 µM (active),12.5 µM (active),30 µM (active),20 µM (active),10.6 µM (active),13.9 µM (active),,12.2 µM (active)
O=c1[nH]c(=O)[nH]c(=O)[nH]1,inactive,inactive,inactive,inactive,inactive,inactive,inactive,inactive,inactive,inactive,,,,,,,,,,
C=C(C)C(=O)[O][Sn]([CH2]CCC)([CH2]CCC)[CH2]CCC,,inactive,inactive,inactive,,,,inactive,inactive,,,6.44 µM (active),3.28 µM (active),,6.54 µM (active),2.37 µM (active),,2.77 µM (active),,
CN(C)N=O,inactive,inactive,inactive,inactive,inactive,inactive,inactive,inactive,inactive,inactive,,,,,,,,,,
CC(C)(C)CC(C)(C)c1ccc(O)cc1,inactive,inactive,inactive,,inactive,inactive,inactive,inactive,inactive,inactive,,,,25.9 µM (active),,,,,,
C[C@]12CCC(=O)C[C@@H]1CC[C@@H]1[C@@H]2CC[C@]2(C)[C@@H](O)CC[C@@H]12,inactive,inactive,inactive,inactive,inactive,inactive,inactive,inactive,inactive,inactive,,,,,,,,,,
CC(C)(C)c1cc(O)ccc1O,inactive,inactive,,inactive,inactive,inactive,inactive,inactive,inactive,inactive,,,,,,,,,,
ClCC(Cl)CCl,inactive,inactive,inactive,inactive,inactive,inactive,inactive,inactive,inactive,inactive,,,,,,,,,,

SMILES,outcome [1],outcome [2],outcome [3],outcome [4],outcome [5],outcome [6],outcome [7],outcome [8],outcome [9],"outcome (MYC, MYC (gene 4609))",AC50 [2],AC50 [7],AC50 [1],AC50 [4],AC50 [5],AC50 [6],AC50 [8],"AC50 (MYC, MYC (gene 4609))",AC50 [9],AC50 [3]
O=[N+]([O-])c1ccc(O)c([N+](=O)[O-])c1,,,inactive,inactive,inactive,,inactive,,inactive,,17.7 µM (active),,60.3 µM (active),,,12 µM (active),23.1 µM (active),89.6 µM (active),,
CCOP(=S)(OCC)SCSP(=S)(OCC)OCC,inactive,,inactive,inactive,inactive,inactive,inactive,inactive,inactive,,0.064 µM (active),,,,,,,0.09 µM (active),,
CC12CC1(C)C(=O)N(c1cc(Cl)cc(Cl)c1)C2=O (stereo not given),inactive,inactive,inactive,inactive,inactive,inactive,inactive,inactive,inactive,inactive,,,,,,,,,,
CC(C)(c1ccccc1)c1ccc(O)c(C(C)(C)c2ccccc2)c1,inactive,inactive,inactive,inactive,inactive,,inactive,,inactive,,,,,,,61.7 µM (active),78 µM (active),50 µM (active),,
CCN1CCC2(CC1)COc1cc3c(cc12)N(C(=O)c1ccc(-c2ccc(-c4nnc(C)o4)cc2C)cc1)CC3,,,,inactive,,inactive,,inactive,,inactive,31.8 µM (active),32.7 µM (active),16 µM (active),,18.2 µM (active),,,,76.1 µM (active),29.3 µM (active)
CC(=O)[O][Hg][c]1ccccc1,,,inactive,,,inactive,,inactive,,,20.6 µM (active),29.3 µM (active),16 µM (active),4.54 µM (active),12.7 µM (active),,,24.2 µM (active),15.8 µM (active),
O=C(O)C(Cl)(Cl)Cl,inactive,inactive,inactive,inactive,inactive,inactive,inactive,inactive,inactive,inactive,,9.92 µM (active),,,,,,,,
CCOP(=S)(OCC)Oc1nc(Cl)c(Cl)cc1Cl,inactive,inactive,inactive,inactive,inactive,inactive,inactive,inactive,inactive,inactive,,,,,,,,,,
NC(=O)O,inactive,inactive,inactive,inactive,inactive,inactive,inactive,inactive,inactive,inactive,,,,,,,,,,
Cc1ccccc1N,inactive,inactive,inactive,inactive,inactive,inactive,inactive,inactive,inactive,inactive,,,,,,,,,,
Cn1sc(Cl)cc1=O,inactive,inactive,inactive,inactive,inactive,inactive,inactive,inactive,inactive,inactive,,,,,,,,,,
CCCCCCCCc1ccc(O)cc1,inactive,inactive,inactive,inactive,inactive,inactive,inactive,inactive,inactive,inactive,,,,,,,,,,
CCC(=O)C(CC(C)N(C)C)(c1ccccc1)c1ccccc1 (stereo not given),inactive,inactive,inactive,,inactive,inactive,inactive,inactive,inactive,inactive,,,,18.9 µM (active),,,,,,
C=CC(=O)OCCCCCC(C)C,inactive,inactive,inactive,inactive,inactive,inactive,inactive,inactive,inactive,inactive,,,,,,,,,,
O=C(Nc1ccc2[nH]ccc2c1)c1cc2cc(F)ccc2n1Cc1cccc(F)c1,,,inactive,,,,,,,,89.5 µM (active),19.9 µM (active),50 µM (active),50 µM (active),50 µM (active),59.7 µM (active),24.9 µM (active),15.7 µM (active),29 µM (active),
